Test results: PubChem BioAssay (Tox21)
“And” between values parts separate entries of the source, which are not always exact repeats. Identical values can stand only once. Inconclusive results are not listed. The source made the active and inactive calls. Unless noted, calls come from the whole dose curve; as a rule, active = well fitted curve in the direction sought with a large enough effect in the repeat runs; inconclusive = weak or mixed curves; inactive = no such curve, though single readings can be large; an effect the other way counts as inactive or inconclusive.

Tests used:
[1] = molecular target: Thyrotropin receptor (Homo sapiens) (UniProt P16473); assay: qHTS assay to identify small molecule agonists of the thyroid stimulating hormone receptor (TSHR) signaling pathway (AID 1224843; calls by dose curve; note: nearly all actives have a fitted effect of over 45% in size)
In short: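 Screening of the Tox21 10K collection used HEK293 cells engineered with TSHR at 800 cells per well. After a 30-min room-temperature compound exposure, HTRF cAMP reagents were added and fluorescence recorded 1 h later.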

[2] = qHTS assay to identify small molecule agonists of the hypoxia (HIF-1) signaling pathway - cell viability counter screen (AID 1224844; calls by dose curve; note: nearly all actives have a fitted effect of over 50% in size)
In short: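 ME-180 HRE-bla cells, 2,000/well, 0.5% dialyzed FBS; 5 hr settle, 17 hr compound at 37C/5% CO2; CCF4-AM reporter read first, then CellTiter-Glo luminescence after 30 min RT.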

[3] = qHTS assay to identify small molecule agonists of H2AX (AID 1224845; active = well fitted activation curve with a large enough effect in the signal ratio in the repeat runs, not every such curve was filed as active; the % refers to the signal ratio)
In short: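 Phospho-H2AX Ser139 measured by HTRF (ex 320 nm; em 665 and 620 nm) after 24 hr antibody incubation. Compounds, 15 concentrations, 0.76% DMSO, were applied to CHO-K1 cells for 3hr at 37C before lysis.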

[4] = qHTS assay to identify small molecule agonists of H2AX - cell viability counter screen (AID 1224847; calls by dose curve; note: top concentration of the series differs between compounds; nearly all actives have a fitted effect of over 30% in size)
In short: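 Quantitative HTS viability measurement: CHO-K1 wild-type cells in serum (10% FBS) medium, short 3 hr drug exposure at 37C with 0.76% DMSO, CellTiter-Glo luminescent detection.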

[5] = qHTS RealTime-Glo MT Cell Viability Assay in HepG2 cells - 24 hour (AID 1224867); note: nearly all actives have a fitted effect of over 50% in size
In short: (§1)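 HepG2 cells were seeded at 600 cells/well together with NanoLuc luciferase and a cell-permeant prosubstrate, preincubated 5 h at 37 C/5% CO2, then pin-dosed with compounds in DMSO. Nonlytic luminescence from viable cells was read at each time point.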

[6] = qHTS RealTime-Glo MT Cell Viability Assay in HEK293 cells - 32 hour (AID 1224868); note: top concentration of the series differs between compounds; nearly all actives have a fitted effect of over 50% in size
In short: (§2)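 HEK293 cells were seeded at 600 cells/well together with NanoLuc luciferase and cell-permeant prosubstrate, preincubated 5 h at 37 C/5% CO2, then given compound in DMSO by pintool. Luminescence from viable-cell prosubstrate reduction was read repeatedly over 40 h.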

[7] = A CellTox Green Cytotoxicity Assay to monitor cytotoxicity in HEK293 cells - 0 hour (AID 1224869); note: nearly all actives have a fitted effect of over 50% in size
In short: (§3)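 Nonlytic real-time cytotoxicity: HEK293 + CellTox Green reagent plated, 5 h preincubation, pintool compound addition (23 nL in DMSO), 37 C for 40 h, fluorescence measured at successive time points.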

[8] = qHTS RealTime-Glo MT Cell Viability Assay in HepG2 cells - 40 hour (AID 1224870); note: nearly all actives have a fitted effect of over 50% in size
In short: (§4)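 Real-time viability: cells seeded at 600 per well together with NanoLuc and cell-permeant prosubstrate, compounds added after 5 h incubation. Luminescence tracked at 0, 8, 16, 24, 32 and 40 h of exposure.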

[9] = A CellTox Green Cytotoxicity Assay to monitor cytotoxicity in HEK293 cells - 40 hour (AID 1224871); note: nearly all actives have a fitted effect of over 45% in size
In short: as §3

[10] = qHTS RealTime-Glo MT Cell Viability Assay in HEK293 cells - 16 hour (AID 1224872)
In short: as §2

[11] = qHTS RealTime-Glo MT Cell Viability Assay in HepG2 cells - 8 hour (AID 1224873); note: nearly all actives have a fitted effect of over 55% in size
In short: as §4

[12] = qHTS RealTime-Glo MT Cell Viability Assay in HEK293 cells - 40 hour (AID 1224874); conditions: RealTime-Glo luminescence; max response: hits give low values; note: nearly all actives have a fitted effect of over 50% in size
In short: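 Cells were seeded together with NanoLuc luciferase and a prosubstrate that viable cells reduce to a luciferase substrate. After a 5 h incubation at 37 C/5% CO2, compounds were added and luminescence was measured repeatedly during 40 h of treatment.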

[13] = A CellTox Green Cytotoxicity Assay to monitor cytotoxicity in HEK293 cells - 24 hour (AID 1224875); note: nearly all actives have a fitted effect of over 45% in size
In short: as §3

[14] = A CellTox Green Cytotoxicity Assay to monitor cytotoxicity in HepG2 cells - 16 hour (AID 1224876); note: nearly all actives have a fitted effect of over 45% in size
In short: (§5)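 Read-out is fluorescence of a cyanine dye excluded from live cells that stains DNA of dead HepG2 cells, with signal proportional to cytotoxicity. Plates were read at 0, 8, 16, 24, 32 and 40 h after compound addition.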

[15] = qHTS RealTime-Glo MT Cell Viability Assay in HepG2 cells - 32 hour (AID 1224877); note: nearly all actives have a fitted effect of over 55% in size
In short: as §1

[16] = A CellTox Green Cytotoxicity Assay to monitor cytotoxicity in HepG2 cells - 24 hour (AID 1224878); note: nearly all actives have a fitted effect of over 45% in size
In short: as §5

[17] = A CellTox Green Cytotoxicity Assay to monitor cytotoxicity in HepG2 cells - 40 hour (AID 1224879); note: nearly all actives have a fitted effect of over 40% in size
In short: as §5

[18] = qHTS assay to identify small molecule antagonists of the estrogen related receptor (ERR) signaling pathway from Tox21 library (AID 1224848); note: nearly all actives have a fitted effect of over 50% in size
In short: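 Antagonist-mode screen of the Tox21 10K library in an NTP-provided ERR reporter cell line; 18 h compound exposure at 37 C, luminescence measured with ONE-Glo.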

[19] = qHTS assay to identify small molecule agonists of the estrogen related receptor (ERR) signaling pathway from Tox21 library (AID 1224849; calls by dose curve; note: nearly all actives have a fitted effect of over 15% in size); conditions: ERR reporter cell line, ONE-Glo luciferase, 18 h
In short: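 ERR cells, 6 h pre-incubation 37 C/5% CO2; cpd in DMSO pinned; 18 h 37 C; ONE-Glo added, 30 min RT; luminescence read. Agonist mode, qHTS.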
% is set by controls: 0 for no effect and ±100 for the full control effect.

Chain of Thyrotropin receptor (Homo sapiens) (P16473 whole entry, looked up): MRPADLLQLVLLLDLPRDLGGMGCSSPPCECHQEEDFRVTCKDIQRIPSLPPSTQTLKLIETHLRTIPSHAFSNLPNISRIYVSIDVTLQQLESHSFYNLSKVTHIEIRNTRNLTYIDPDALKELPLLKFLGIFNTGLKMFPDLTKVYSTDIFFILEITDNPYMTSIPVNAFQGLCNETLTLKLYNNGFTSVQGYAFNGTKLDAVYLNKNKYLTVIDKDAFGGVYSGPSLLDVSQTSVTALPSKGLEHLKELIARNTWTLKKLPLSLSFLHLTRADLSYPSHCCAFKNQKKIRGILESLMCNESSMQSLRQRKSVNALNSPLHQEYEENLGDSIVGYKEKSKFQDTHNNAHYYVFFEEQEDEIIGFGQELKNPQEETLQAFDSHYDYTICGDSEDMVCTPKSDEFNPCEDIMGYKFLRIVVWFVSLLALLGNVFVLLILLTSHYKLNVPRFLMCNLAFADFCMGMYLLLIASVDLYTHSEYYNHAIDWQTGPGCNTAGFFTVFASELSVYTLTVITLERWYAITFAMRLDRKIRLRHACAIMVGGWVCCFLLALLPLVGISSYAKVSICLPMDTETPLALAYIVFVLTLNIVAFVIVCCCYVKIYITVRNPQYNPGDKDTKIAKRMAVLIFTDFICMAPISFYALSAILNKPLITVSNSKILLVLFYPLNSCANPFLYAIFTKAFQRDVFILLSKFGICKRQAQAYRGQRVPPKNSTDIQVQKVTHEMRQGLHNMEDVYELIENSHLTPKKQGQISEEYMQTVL

Cc1ccc(C)c(OCCCC(C)(C)C(=O)O)c1
inactive: outcome [1] | Potency [2] | outcome [3] | outcome [4] | Potency [5] | Potency [6] | outcome [7] | Potency [8] | Potency [9] | Potency [10] | outcome [11] | max response [12] 7.5% and 19.4% and 5.2% | Potency [13] | Potency [14] | Potency [15] | Potency [16] | Potency [17]

Cc1ccccc1C(OCCN(C)C)c1ccccc1 (stereo not drawn)
inactive: outcome [1] | Potency [2] | outcome [3] | Potency [18] | activity change, positive = activation ([19]; at 42.5 µM (top of the series)) 0.836% | activity change, positive = activation ([19]; at 92.4 µM (top of the series)) 0.151% and 0.194% | Potency [5] | Potency [6] | outcome [7] | Potency [9] | Potency [10] | outcome [11] | max response [12] -3.03% and -20.7% and -19.7% | Potency [13] | Potency [14] | Potency [15] | Potency [16] | Potency [17]

Cc1ccc(O)cc1
inactive: outcome [1] | Potency [2] | outcome [3] | outcome [4] | Potency [5] | Potency [6] | outcome [7] | Potency [8] | Potency [9] | Potency [10] | outcome [11] | max response [12] 8.24% [middle of 4 runs] | Potency [13] | Potency [14] | Potency [15] | Potency [16] | Potency [17]

CCC1(c2ccccc2)C(=O)NCNC1=O
inactive: outcome [1] | Potency [2] | outcome [3] | outcome [4] | Potency [5] | Potency [6] | outcome [7] | Potency [9] | Potency [10] | outcome [11] | max response [12] -6.46% and 0.966% and 0.298% | Potency [13] | Potency [14] | Potency [15] | Potency [16] | Potency [17]
